# Test results: article PMC7862700, “An all-to-all approach to the identification of sequence-specific readers for epigenetic DNA modifications on cytosine”
# Legend:
# Test in all cases: DAPPL (digital affinity profiling via proximity ligation, sequencing); 10 mM Tris-HCl pH 7.5, 50 mM NaCl, 1 mM DTT, 4% glycerol, room temperature, 30 min; GST-TFs on glutathione beads, 16-mer random dsDNA library, 0.1% formaldehyde crosslink after washing; high values mean tight binding
# Conditions in all cases: protein: recombinant; tags: N-terminal GST; dsDNA, one strand shown
# FLI1 = molecular target: T1, FLI1 (Homo sapiens, UniProt Q01543 1-452)
# T1 sequence: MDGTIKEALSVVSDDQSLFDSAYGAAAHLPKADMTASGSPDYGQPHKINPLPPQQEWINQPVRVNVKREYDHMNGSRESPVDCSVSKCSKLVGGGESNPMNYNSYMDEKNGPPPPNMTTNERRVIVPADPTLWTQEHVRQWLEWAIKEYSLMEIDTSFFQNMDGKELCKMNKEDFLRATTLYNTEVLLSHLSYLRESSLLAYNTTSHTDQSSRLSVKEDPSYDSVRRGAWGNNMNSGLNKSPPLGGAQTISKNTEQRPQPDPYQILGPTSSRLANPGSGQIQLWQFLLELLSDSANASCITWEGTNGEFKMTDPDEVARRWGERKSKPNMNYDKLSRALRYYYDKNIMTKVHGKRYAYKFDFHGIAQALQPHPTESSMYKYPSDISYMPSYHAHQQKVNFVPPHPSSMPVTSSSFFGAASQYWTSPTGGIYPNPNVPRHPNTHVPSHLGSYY
# Summary of the method: (§1)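 Pools of DNA-barcoded human transcription factors, expressed in yeast as GST fusions on glutathione beads and combined with a tag-only sample, were incubated with 200 nmole of a 16-mer random double-stranded DNA library. Incubation took 30 min at room temperature in Tris/NaCl/DTT/glycerol buffer and was followed by washing, 0.1% formaldehyde crosslinking, proximity ligation (BsaI/T4 ligase, 1 h, 37 °C), PCR amplification and sequencing on an Illumina NextSeq500. Binding signal is the ratio of a hexamer's read frequency for a factor to its frequency for the tag-only sample.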
# ELK1 = molecular target: T2, ELK1 (Homo sapiens, UniProt P19419 1-428)
# T2 sequence: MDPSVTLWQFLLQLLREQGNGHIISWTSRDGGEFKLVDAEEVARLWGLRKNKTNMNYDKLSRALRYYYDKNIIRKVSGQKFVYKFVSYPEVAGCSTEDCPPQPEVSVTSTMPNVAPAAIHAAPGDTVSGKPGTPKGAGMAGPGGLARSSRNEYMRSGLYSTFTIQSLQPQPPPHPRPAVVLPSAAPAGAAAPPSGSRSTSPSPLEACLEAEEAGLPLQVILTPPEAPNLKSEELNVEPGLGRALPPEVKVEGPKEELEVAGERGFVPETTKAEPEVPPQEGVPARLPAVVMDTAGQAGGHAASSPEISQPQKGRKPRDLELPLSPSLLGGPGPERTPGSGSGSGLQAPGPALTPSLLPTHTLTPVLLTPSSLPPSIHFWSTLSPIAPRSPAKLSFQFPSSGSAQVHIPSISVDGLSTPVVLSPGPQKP
# Summary of the method: as §1
# GABPA = molecular target: T3, GABPA (Homo sapiens, UniProt Q06546 1-454)
# T3 sequence: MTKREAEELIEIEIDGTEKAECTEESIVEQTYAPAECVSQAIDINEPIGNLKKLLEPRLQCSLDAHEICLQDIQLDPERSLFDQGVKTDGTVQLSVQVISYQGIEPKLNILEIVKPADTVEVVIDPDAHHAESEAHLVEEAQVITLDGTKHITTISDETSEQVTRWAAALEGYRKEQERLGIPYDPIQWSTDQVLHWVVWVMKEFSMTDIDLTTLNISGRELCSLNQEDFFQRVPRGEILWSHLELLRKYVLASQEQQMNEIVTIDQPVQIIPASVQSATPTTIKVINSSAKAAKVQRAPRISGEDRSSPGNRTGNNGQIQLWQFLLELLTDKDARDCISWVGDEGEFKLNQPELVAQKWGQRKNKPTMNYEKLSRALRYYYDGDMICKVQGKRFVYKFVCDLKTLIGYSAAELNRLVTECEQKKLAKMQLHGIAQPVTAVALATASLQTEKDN
# Summary of the method: as §1
# ERG = molecular target: T4, ERG (Homo sapiens, UniProt P11308 1-479)
# T4 sequence: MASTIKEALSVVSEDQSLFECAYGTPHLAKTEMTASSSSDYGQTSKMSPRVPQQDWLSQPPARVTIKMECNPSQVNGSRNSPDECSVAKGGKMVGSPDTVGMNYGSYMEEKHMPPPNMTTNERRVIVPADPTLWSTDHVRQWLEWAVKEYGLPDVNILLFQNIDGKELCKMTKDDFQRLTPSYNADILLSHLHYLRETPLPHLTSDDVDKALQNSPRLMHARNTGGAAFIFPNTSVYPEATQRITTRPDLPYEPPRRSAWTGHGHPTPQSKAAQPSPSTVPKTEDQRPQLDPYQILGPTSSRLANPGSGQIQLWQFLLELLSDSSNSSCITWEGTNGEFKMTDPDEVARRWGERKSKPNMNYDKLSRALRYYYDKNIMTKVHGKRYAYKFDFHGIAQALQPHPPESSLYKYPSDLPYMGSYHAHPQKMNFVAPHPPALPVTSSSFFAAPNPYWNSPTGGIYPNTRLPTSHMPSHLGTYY
# Summary of the method: as §1
# ELF1 = ELF1 (Homo sapiens, UniProt P32519 1-619)
# Summary of the method: as §1
# EHF = molecular target: T5, EHF (Homo sapiens, UniProt Q9NZC4 1-300)
# T5 sequence: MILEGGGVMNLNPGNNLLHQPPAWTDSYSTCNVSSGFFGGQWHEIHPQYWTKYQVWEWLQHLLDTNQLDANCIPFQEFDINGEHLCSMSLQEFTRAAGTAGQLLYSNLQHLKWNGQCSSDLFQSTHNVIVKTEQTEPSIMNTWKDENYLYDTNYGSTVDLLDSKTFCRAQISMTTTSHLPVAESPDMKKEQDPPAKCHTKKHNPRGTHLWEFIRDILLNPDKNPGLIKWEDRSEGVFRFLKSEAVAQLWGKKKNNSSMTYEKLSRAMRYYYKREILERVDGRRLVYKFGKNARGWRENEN
# Summary of the method: as §1
# SPI1 = SPI1 (Homo sapiens, UniProt P17947 1-270)
# Summary of the method: as §1
# SPIB = SPIB (Homo sapiens, UniProt Q01892 1-262)
# Summary of the method: as §1
# ELK3 = molecular target: T6, ELK3 (Homo sapiens, UniProt P41970 1-407)
# T6 sequence: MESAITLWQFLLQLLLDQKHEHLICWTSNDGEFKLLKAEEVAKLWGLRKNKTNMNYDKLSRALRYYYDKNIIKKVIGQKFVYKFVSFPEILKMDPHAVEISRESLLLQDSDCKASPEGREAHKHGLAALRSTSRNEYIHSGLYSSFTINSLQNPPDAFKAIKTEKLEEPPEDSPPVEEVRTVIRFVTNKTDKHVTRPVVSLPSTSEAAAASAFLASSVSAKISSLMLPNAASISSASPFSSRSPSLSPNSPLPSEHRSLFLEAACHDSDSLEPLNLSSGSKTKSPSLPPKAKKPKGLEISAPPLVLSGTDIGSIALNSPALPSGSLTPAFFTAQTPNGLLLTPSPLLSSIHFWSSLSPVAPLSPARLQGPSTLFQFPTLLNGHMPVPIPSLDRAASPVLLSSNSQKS
# Summary of the method: as §1
# Sequence of ELF1 (P32519 whole entry): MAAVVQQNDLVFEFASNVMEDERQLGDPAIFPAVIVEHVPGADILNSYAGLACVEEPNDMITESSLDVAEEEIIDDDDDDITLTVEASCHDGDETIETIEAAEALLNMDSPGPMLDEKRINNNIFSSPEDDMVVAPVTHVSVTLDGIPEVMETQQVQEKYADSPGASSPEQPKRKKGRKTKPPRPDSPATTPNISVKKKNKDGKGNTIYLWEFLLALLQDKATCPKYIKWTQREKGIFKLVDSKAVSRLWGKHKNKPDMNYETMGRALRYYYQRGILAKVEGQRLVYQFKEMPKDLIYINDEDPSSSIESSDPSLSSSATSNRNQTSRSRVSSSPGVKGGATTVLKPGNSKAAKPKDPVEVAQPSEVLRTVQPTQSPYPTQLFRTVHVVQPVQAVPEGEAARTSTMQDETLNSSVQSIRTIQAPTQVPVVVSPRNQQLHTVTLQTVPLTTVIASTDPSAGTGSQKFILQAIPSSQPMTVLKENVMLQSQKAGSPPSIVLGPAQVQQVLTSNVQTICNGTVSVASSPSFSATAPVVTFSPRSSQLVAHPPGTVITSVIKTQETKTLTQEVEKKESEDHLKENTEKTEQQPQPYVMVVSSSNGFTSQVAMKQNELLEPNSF
# Sequence of SPIB (Q01892 whole entry): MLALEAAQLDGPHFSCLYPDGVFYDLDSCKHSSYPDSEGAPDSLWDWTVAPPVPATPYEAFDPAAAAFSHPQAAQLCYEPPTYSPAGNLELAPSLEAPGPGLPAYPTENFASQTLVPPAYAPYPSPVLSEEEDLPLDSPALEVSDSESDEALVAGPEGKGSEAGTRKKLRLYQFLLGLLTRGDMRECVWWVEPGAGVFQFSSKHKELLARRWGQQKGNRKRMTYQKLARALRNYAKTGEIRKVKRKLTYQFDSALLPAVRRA
sequence,measurement,setting,value
CGTACA,binding signal,FLI1,"1.18 fold enrichment (6-mer frequency, TF over GST control)"
same,binding signal,ELK1,"1.19 fold enrichment (6-mer frequency, TF over GST control)"
same,binding signal,GABPA,"1.17 fold enrichment (6-mer frequency, TF over GST control)"
same,binding signal,ERG,"1.17 fold enrichment (6-mer frequency, TF over GST control)"
same,binding signal,ELF1,"1.26 fold enrichment (6-mer frequency, TF over GST control)"
same,binding signal,EHF,"1.16 fold enrichment (6-mer frequency, TF over GST control)"
same,binding signal,SPI1,"1.12 fold enrichment (6-mer frequency, TF over GST control)"
same,binding signal,SPIB,"1.1 fold enrichment (6-mer frequency, TF over GST control)"
same,binding signal,ELK3,"1.16 fold enrichment (6-mer frequency, TF over GST control)"
TAGGTT,binding signal,FLI1,"1.13 fold enrichment (6-mer frequency, TF over GST control)"
same,binding signal,ELK1,"1.04 fold enrichment (6-mer frequency, TF over GST control)"
same,binding signal,GABPA,"1 fold enrichment (6-mer frequency, TF over GST control)"
same,binding signal,ERG,"1.11 fold enrichment (6-mer frequency, TF over GST control)"
same,binding signal,ELF1,"1.08 fold enrichment (6-mer frequency, TF over GST control)"
same,binding signal,EHF,"1.08 fold enrichment (6-mer frequency, TF over GST control)"
same,binding signal,SPI1,"1.14 fold enrichment (6-mer frequency, TF over GST control)"
same,binding signal,SPIB,"1.13 fold enrichment (6-mer frequency, TF over GST control)"
same,binding signal,ELK3,"1.16 fold enrichment (6-mer frequency, TF over GST control)"
CTGACG,binding signal,FLI1,"1.19 fold enrichment (6-mer frequency, TF over GST control)"
same,binding signal,ELK1,"1.09 fold enrichment (6-mer frequency, TF over GST control)"
same,binding signal,GABPA,"1.23 fold enrichment (6-mer frequency, TF over GST control)"
same,binding signal,ERG,"1.06 fold enrichment (6-mer frequency, TF over GST control)"
same,binding signal,ELF1,"1.16 fold enrichment (6-mer frequency, TF over GST control)"
same,binding signal,EHF,"1.01 fold enrichment (6-mer frequency, TF over GST control)"
same,binding signal,SPI1,"1.06 fold enrichment (6-mer frequency, TF over GST control)"
same,binding signal,SPIB,"1.13 fold enrichment (6-mer frequency, TF over GST control)"
same,binding signal,ELK3,"1.03 fold enrichment (6-mer frequency, TF over GST control)"
TTGCGT,binding signal,FLI1,"1.05 fold enrichment (6-mer frequency, TF over GST control)"
same,binding signal,ELK1,"1.14 fold enrichment (6-mer frequency, TF over GST control)"
same,binding signal,GABPA,"1.12 fold enrichment (6-mer frequency, TF over GST control)"
same,binding signal,ERG,"1.03 fold enrichment (6-mer frequency, TF over GST control)"
same,binding signal,ELF1,"1.11 fold enrichment (6-mer frequency, TF over GST control)"
same,binding signal,EHF,"1.01 fold enrichment (6-mer frequency, TF over GST control)"
same,binding signal,SPI1,"1.11 fold enrichment (6-mer frequency, TF over GST control)"
same,binding signal,SPIB,"1.11 fold enrichment (6-mer frequency, TF over GST control)"
same,binding signal,ELK3,"1.13 fold enrichment (6-mer frequency, TF over GST control)"
CGATAA,binding signal,FLI1,"1.12 fold enrichment (6-mer frequency, TF over GST control)"
same,binding signal,ELK1,"1.02 fold enrichment (6-mer frequency, TF over GST control)"
same,binding signal,GABPA,"1.06 fold enrichment (6-mer frequency, TF over GST control)"
same,binding signal,ERG,"1.09 fold enrichment (6-mer frequency, TF over GST control)"
same,binding signal,ELF1,"1.08 fold enrichment (6-mer frequency, TF over GST control)"
same,binding signal,EHF,"1.03 fold enrichment (6-mer frequency, TF over GST control)"
same,binding signal,SPI1,"1.08 fold enrichment (6-mer frequency, TF over GST control)"
same,binding signal,SPIB,"1.19 fold enrichment (6-mer frequency, TF over GST control)"
same,binding signal,ELK3,"1.2 fold enrichment (6-mer frequency, TF over GST control)"
CCATTC,binding signal,FLI1,"1.22 fold enrichment (6-mer frequency, TF over GST control)"
same,binding signal,ELK1,"1.09 fold enrichment (6-mer frequency, TF over GST control)"
same,binding signal,GABPA,"1.1 fold enrichment (6-mer frequency, TF over GST control)"
same,binding signal,ERG,"1.2 fold enrichment (6-mer frequency, TF over GST control)"
same,binding signal,ELF1,"1.17 fold enrichment (6-mer frequency, TF over GST control)"
same,binding signal,EHF,"1.07 fold enrichment (6-mer frequency, TF over GST control)"
same,binding signal,SPI1,"1.16 fold enrichment (6-mer frequency, TF over GST control)"
same,binding signal,SPIB,"1.09 fold enrichment (6-mer frequency, TF over GST control)"
same,binding signal,ELK3,"1.29 fold enrichment (6-mer frequency, TF over GST control)"
GCCTTT,binding signal,FLI1,"1.33 fold enrichment (6-mer frequency, TF over GST control)"
same,binding signal,ELK1,"1.3 fold enrichment (6-mer frequency, TF over GST control)"
same,binding signal,GABPA,"1.32 fold enrichment (6-mer frequency, TF over GST control)"
same,binding signal,ERG,"1.2 fold enrichment (6-mer frequency, TF over GST control)"
same,binding signal,ELF1,"1.28 fold enrichment (6-mer frequency, TF over GST control)"
same,binding signal,EHF,"1.35 fold enrichment (6-mer frequency, TF over GST control)"
same,binding signal,SPI1,"1.49 fold enrichment (6-mer frequency, TF over GST control)"
same,binding signal,SPIB,"1.35 fold enrichment (6-mer frequency, TF over GST control)"
same,binding signal,ELK3,"1.27 fold enrichment (6-mer frequency, TF over GST control)"
TAAGCC,binding signal,FLI1,"1.15 fold enrichment (6-mer frequency, TF over GST control)"
same,binding signal,ELK1,"1.12 fold enrichment (6-mer frequency, TF over GST control)"
same,binding signal,GABPA,"1.19 fold enrichment (6-mer frequency, TF over GST control)"
same,binding signal,ERG,"1.13 fold enrichment (6-mer frequency, TF over GST control)"
same,binding signal,ELF1,"1.16 fold enrichment (6-mer frequency, TF over GST control)"
same,binding signal,EHF,"1.08 fold enrichment (6-mer frequency, TF over GST control)"
same,binding signal,SPI1,"1.08 fold enrichment (6-mer frequency, TF over GST control)"
same,binding signal,SPIB,"1.19 fold enrichment (6-mer frequency, TF over GST control)"
same,binding signal,ELK3,"1.06 fold enrichment (6-mer frequency, TF over GST control)"
